Measured values from PubChem BioAssay (NCATS).
Values joined by “and” are separate entries in the source; they are usually repeats but may differ in a detail not shown here. Equal values may be shown once. Records with an inconclusive call do not appear. Entries that show only a call come without a potency. The source holds several records for some structures; these can differ, active in one and inactive in another. Active and inactive are the calls of the source. Calls come from the whole dose curve; as a rule, active = well fitted inhibition curve with a large enough effect; inconclusive = small, poorly fitted or top-dose-only effect; inactive = no such curve, though single readings can be large or run the other way.

biological target: Cytochrome P450 2C19 (Homo sapiens) (UniProt P33261); assay: qHTS Assay for Inhibitors and Substrates of Cytochrome P450 2C19 (AID 899); details: recombinant CYP2C19, luciferin-H EGE luminescence; series mostly up to 57.1 µM; note: nearly all actives have a fitted effect of over 60% in size
Sequence (P33261 whole entry, looked up): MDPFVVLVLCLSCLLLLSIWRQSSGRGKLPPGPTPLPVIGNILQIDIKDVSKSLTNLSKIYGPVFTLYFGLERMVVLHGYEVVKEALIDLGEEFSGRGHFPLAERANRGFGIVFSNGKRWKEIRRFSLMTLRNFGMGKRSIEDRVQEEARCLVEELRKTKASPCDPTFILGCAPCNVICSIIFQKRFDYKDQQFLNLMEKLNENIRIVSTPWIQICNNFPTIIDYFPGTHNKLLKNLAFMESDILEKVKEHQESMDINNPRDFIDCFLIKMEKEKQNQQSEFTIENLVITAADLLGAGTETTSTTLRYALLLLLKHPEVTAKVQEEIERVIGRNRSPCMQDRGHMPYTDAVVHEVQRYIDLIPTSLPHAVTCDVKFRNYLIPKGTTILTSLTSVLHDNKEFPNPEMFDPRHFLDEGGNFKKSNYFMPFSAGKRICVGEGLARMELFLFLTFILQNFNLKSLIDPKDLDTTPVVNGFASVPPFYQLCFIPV
Description: NIH Molecular Libraries Screening Centers Network [MLSCN]
NIH Chemical Genomics Center [NCGC]
The P450 gene superfamily is involved in the metabolism and clearance of xenobiotics. This assay used human CYP2C19 to measure the hydroxylation of ethylene glycol ester of 6' deoxyluciferin (Luciferin-H EGE; […]) to luciferin. The luciferin is then measured by luminescence after the addition of a luciferase detection reagent. Luciferin-H EGE concentration in the assay was equal to its KM for CYP2C19. Inhibitors and some substrates limit the production of luciferin, and decrease measured luminescence.
NCGC Assay Protocol Summary:
Two uL of enzyme and substrate mix (final concentrations: 5nM CYP2C19, 10uM Luciferin-H EGE, 50mM KPO4) were dispensed into a white, solid bottom 1536-well microtiter plate. 23nL of compound was transferred by a pin tool. The plate was incubated at 37C for 10 min. Two uL of an NADPH regeneration solution (Promega supplied reagent) was dispensed and the reaction was allowed to continue for 60 min at 37C. Then the reaction was stopped by reconstituted luciferin detection buffer. After another 20 min of incubation the plate was read on the ViewLux (Perkin Elmer) at 60 sec exposure and 2x2 binning. This protocol was carried out with Promega-Glo reagents and further information can be found at http://www.promega.com/tbs/tb325/tb325.pdf. Data were normalized to the to AC100 inhibition (57uM ketoconazole).
Keywords: P450, CYP2C19, Luciferase, MLSMR, MLSCN, NIH Roadmap, qHTS, NCGC
Potency is the fitted concentration of half-maximal effect.

| SMILES | Potency |
| --- | --- |
| C=C1C(=O)O[C@@H]2[C@H]3O[C@]3(C)CCC=C(C)CC[C@@H]12 | inactive |
| CCCn1c(=O)c2[nH]c(C3CCCC3)nc2n(CCC)c1=O | inactive |
| CCCc1c(-c2ccc(O)cc2)nn(-c2ccc(O)cc2)c1-c1ccc(O)cc1 | 10 µM (active) |
| O=C(O)c1cc2cc(F)ccc2[nH]1 | inactive |
| CC[C@H](NC(=O)c1c(C)c(-c2ccccc2)nc2ccccc12)c1ccccc1 | 25.1 µM (active) |
| CC(=O)N[C@@H](Cc1c[nH]c2ccccc12)C(=O)OCc1cc(C(F)(F)F)cc(C(F)(F)F)c1 | 7.94 µM (active) |
| N[C@H](C(=O)O)c1cc(O)cc(O)c1 | inactive |
| O=C(O)c1cccnc1C(=O)O | inactive |
| O=c1[nH]c(=O)c2nc3ccccc3nc2[nH]1 | inactive |
| NC(=O)c1ccccc1 | inactive |
| O=c1cc(-c2ccccc2)[nH]c2nc(Cl)ccc12 | inactive |
| CC(=O)C(C)=O | inactive |
| Nc1nc2ccc(Cl)cc2c2nc(-c3ccco3)nn12 | inactive |
| N=C(N)SCCN | inactive |
| NCCCNCCCCNCCCN | inactive and 7.94 µM (active) |
| NCCS(=O)O | inactive |
| Oc1cc(O)c2c(c1)O[C@H](c1ccc(O)c(O)c1)[C@@H](O)C2 | inactive |
| C[C@](Cc1ccc(O)c(O)c1)(NN)C(=O)O | inactive |
| Cc1nc(N=Nc2ccc(C(=O)O)cc2)c(COP(=O)(O)O)c(C=O)c1O | inactive |
| NC1(C(=O)O)CCCCC1 | inactive |

| SMILES | Potency |
| --- | --- |
| Cc1nc2c(OCc3ccccc3)cccn2c1CC#N | inactive |
| O=C(O)c1ccccc1Nc1cccc(OCc2ccc3ccccc3n2)c1 | inactive and 5.01 µM (active) |
| Cn1c(=O)c2[nH]c(-c3ccc(S(=O)(=O)O)cc3)nc2n(C)c1=O | inactive |
| CNc1cc(NS(=O)(=O)c2ccc(N)cc2)nc(NC)n1 | inactive |
| CCn1c(=O)[nH]c2cc(Cl)c(Cl)cc21 | inactive |
| O=c1onc2cnc3ccccc3n12 | inactive |
| O=C(N[C@@H](Cc1ccccc1)C(=O)CCl)OCc1ccccc1 | 5.01 µM (active) |
| C[C@H](NC(=O)/C(C#N)=C/c1ccc(O)c(O)c1)c1ccccc1 | inactive |
| COCc1nc2c([nH]1)c(=O)n(C)c(=O)n2CC(C)C | inactive |
| O=C(c1ccc2c(c1)OCCO2)N1CCCCC1 | inactive |
| Cn1cc(C(=O)OCC2CCN(CCNS(C)(=O)=O)CC2)c2ccccc21 | inactive |
| CNC(=O)c1cc2c(cn1)[nH]c1ccccc12 | inactive |
| CCCCCCN(CCCCCC)C(=O)Cc1c(-c2ccc(F)cc2)[nH]c2ccccc12 | 3.98 µM (active) |
| Cn1ccnc1 | inactive |
| CSC(=N)N | 0.631 µM (active) |
| OC1(c2ccc(Cl)cc2)CCN(Cc2c[nH]c3ccccc23)CC1 | inactive |
| NC/C=C\C(=O)O | inactive |
| CC(=O)NNC(=O)N1Cc2ccccc2Oc2ccc(Cl)cc21 | inactive |
| O=C1Cc2c([nH]c3ccc(Br)cc23)-c2ccccc2N1 | inactive |
| O=[N+]([O-])c1cccc2cn[nH]c12 | inactive |
